23 molecules from PubChem BioAssay (NCATS) can be followed below.

Results filed as inconclusive are left out. Calls of active or inactive are those of the source. Unless noted, the call rests on the fitted dose curve; in most records, active means well fitted curve in the direction sought with a large enough effect; inconclusive means small, poorly fitted or top-dose-only effect, or another doubt; inactive means no such curve, though single readings can be large; an effect the other way counts as inactive or inconclusive.

Assay [1] is described as follows: Primary qHTS for inhibitors of nuclear receptor binding SET domain protein 2 (NSD2) in an RCH-ACV wild type WT cells (2C) (AID 1645877). Further: nearly all actives have a fitted effect of over 70% in size. Further: potency means the concentration at half of the fitted maximal effect.
In assay [2] the target is Glutathione peroxidase 1 (Homo sapiens) (UniProt P07203). Description: Primary qHTS Assay for Inhibitors of Recombinant Selenoprotein Glutathione Peroxidase 1 (GPX1) (AID 1845191). Further: nearly all actives have a fitted effect of over 65% in size. On activity, negative = inhibition: on the % scale 0 is the no-effect control and ±100 the full control effect. A digest of the protocol: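 NADPH consumption tracked by fluorescence at 340/450 nm between t=0 and t=15 min, room temperature. Final mix: 10 nM GPX1, 100 nM glutathione reductase, 1 mM GSH, 0.5 mM NADPH, 0.5 mM cumene hydroperoxide, 0.01% BSA; 30 min compound–enzyme preincubation.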
A general note: Quantitative high-throughput screening tests each substance at several concentrations.

The target in assay [3] is Phospholipid hydroperoxide glutathione peroxidase GPX4 (Homo sapiens) (UniProt P36969). Description: Primary qHTS Assay for Inhibitors of Recombinant Selenoprotein Glutathione Peroxidase 4 (GPX4) (AID 1845192). Further: nearly all actives have a fitted effect of over 65% in size. On activity change, negative = inhibition: on the % scale 0 is the no-effect control and ±100 the full control effect. A digest of the protocol: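 NADPH consumption followed by fluorescence at 340/450 nm, t=0 and after 15 min at room temperature. Reaction started with cumene hydroperoxide (0.5 mM final) after 30 min compound–GPX4 preincubation; final 200 nM GPX4, 100 nM GR, 1 mM GSH, 0.5 mM NADPH.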

Assay [4] concerns the target Catechol O-methyltransferase (Homo sapiens) (UniProt P21964). Description: Confirmatory Screen for Target Class Profiling of Small Molecule Inhibitors of Methyltransferases (AID 1745852; calls by dose curve; further: potency means the concentration at half of the fitted maximal effect; on activity change, negative = inhibition: on the % scale 0 is the no-effect control and ±100 the full control effect). Particulars: MTase-Glo luminescence, SAH detection, recombinant enzyme; measured here: COMT max response; stronger effect = lower value.
The target of assay [5] is Guanidinoacetate N-methyltransferase (Homo sapiens) (UniProt Q14353). The assay is described as above. Particulars: MTase-Glo luminescence, SAH detection, recombinant enzyme; activity change, negative = inhibition: at 57.3 µM (top of the series) unless noted.
For assay [6], the target named is Nicotinamide N-methyltransferase (Homo sapiens) (UniProt P40261). The description is as above. Particulars: MTase-Glo luminescence, SAH detection, recombinant enzyme; measured here: NNMT max response; stronger effect = lower value.
Assay [7] addresses Phenylethanolamine N-methyltransferase (Homo sapiens) (UniProt P11086). Described as above. Particulars: MTase-Glo luminescence, SAH detection, recombinant enzyme; measured here: PNMT max response; stronger effect = lower value.
Assay [8] concerns the target Metallo-beta-lactamase type 2 (Klebsiella pneumoniae) (UniProt C7C422). Description: qHTS to identify inhibitors of the New Delhi Metallo-beta-lactamase (NDM): assay validation screen against the NCATS LOPAC Collection (AID 1794843).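 Further: nitrocefin turnover by NDM-1 measured as 485 nm absorbance at plateau; on the % scale 0 is the no-effect control and ±100 the full control effect.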 A digest of the protocol:
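Nitrocefin hydrolysis (50 uM substrate stock) by NDM-1, 2 nM final, was followed by 485 nm absorbance after compound preincubation; buffer was 50 mM HEPES pH 7.0, 1 uM ZnSO4, 0.01% Tween20.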

Assay [9] concerns the target Rap guanine nucleotide exchange factor 3 (Homo sapiens) (UniProt O95398). Description: Confirmatory qHTS for agonist of cAMP-regulated guanine nucleotide exchange factor 3 (EPAC1) (AID 1645881). Further: nearly all actives have a fitted effect of over 75% in size. Further: potency means the concentration at half of the fitted maximal effect.
Assay [10] has as its target Rap guanine nucleotide exchange factor 4 (Homo sapiens) (UniProt Q8WZA2). Description: Confirmatory qHTS for agonist of cAMP-regulated guanine nucleotide exchange factor 4 (EPAC2) (AID 1645884).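 Further: nucleotide exchange releases bodipy-GDP from Rap1 and this lowers its fluorescence; nearly all actives have a fitted effect of over 65% in size.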 Further: potency means the concentration at half of the fitted maximal effect.
The target in assay [11] is Rap guanine nucleotide exchange factor 3 (Homo sapiens) (UniProt O95398). Description: Confirmatory qHTS for antagonist of cAMP-regulated guanine nucleotide exchange factor 3 (EPAC1) (AID 1645880).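 Further: plate controls were DMSO only for no effect and full effect of the ATA control for full effect; nearly all actives have a fitted effect of over 55% in size.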 A digest of the protocol: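 Released BODIPY-GDP fluoresces less than Rap1-bound BODIPY-GDP; the signal is followed at 480/540 nm at 5-min intervals over 30 min, after 5 min at room temperature. Reactions contain 100 nM EPAC1, 250 nM RAP1B-BODIPY-GDP and 50 uM GDP; results are normalized to ATA and DMSO.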
Rap guanine nucleotide exchange factor 3 (Homo sapiens), sequence (O95398 whole entry, looked up): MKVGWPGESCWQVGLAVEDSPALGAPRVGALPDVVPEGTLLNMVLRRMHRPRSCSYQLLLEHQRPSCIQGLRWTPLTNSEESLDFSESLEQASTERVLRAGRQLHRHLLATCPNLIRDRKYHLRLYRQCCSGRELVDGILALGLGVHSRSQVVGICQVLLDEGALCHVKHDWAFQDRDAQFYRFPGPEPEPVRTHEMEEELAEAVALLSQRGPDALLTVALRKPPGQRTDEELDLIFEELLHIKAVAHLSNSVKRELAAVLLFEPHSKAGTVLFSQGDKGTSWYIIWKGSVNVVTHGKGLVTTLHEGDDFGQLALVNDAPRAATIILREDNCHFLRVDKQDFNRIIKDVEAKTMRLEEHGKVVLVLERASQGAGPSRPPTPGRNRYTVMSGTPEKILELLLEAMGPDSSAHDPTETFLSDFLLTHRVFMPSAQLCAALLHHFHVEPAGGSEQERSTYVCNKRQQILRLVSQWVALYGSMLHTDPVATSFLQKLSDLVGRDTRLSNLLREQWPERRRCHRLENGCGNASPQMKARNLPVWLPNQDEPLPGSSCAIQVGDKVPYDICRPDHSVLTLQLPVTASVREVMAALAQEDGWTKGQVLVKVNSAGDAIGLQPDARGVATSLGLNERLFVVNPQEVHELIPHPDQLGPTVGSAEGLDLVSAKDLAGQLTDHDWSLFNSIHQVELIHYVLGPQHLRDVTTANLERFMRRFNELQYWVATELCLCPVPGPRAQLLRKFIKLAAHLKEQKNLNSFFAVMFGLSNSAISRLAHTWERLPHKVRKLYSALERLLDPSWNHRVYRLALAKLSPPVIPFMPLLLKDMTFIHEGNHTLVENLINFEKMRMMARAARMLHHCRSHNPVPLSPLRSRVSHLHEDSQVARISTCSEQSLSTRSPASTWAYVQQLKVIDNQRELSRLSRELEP

Catechol O-methyltransferase (Homo sapiens), sequence (P21964 whole entry, looked up): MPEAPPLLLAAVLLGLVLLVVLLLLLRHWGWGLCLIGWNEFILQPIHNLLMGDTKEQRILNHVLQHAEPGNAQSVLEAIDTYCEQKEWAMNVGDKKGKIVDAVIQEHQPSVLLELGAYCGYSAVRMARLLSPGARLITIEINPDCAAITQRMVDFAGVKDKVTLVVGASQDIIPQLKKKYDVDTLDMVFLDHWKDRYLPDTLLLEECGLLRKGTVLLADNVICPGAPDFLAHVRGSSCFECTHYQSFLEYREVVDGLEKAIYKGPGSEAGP
Metallo-beta-lactamase type 2 (Klebsiella pneumoniae), sequence (C7C422 whole entry, looked up): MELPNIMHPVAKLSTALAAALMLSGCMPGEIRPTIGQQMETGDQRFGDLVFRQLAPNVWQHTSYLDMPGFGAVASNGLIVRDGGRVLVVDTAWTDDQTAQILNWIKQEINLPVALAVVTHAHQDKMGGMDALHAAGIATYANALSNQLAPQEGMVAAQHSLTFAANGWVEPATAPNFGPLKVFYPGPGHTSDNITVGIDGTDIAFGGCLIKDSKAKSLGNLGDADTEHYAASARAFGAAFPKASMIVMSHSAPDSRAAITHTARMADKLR
Nicotinamide N-methyltransferase (Homo sapiens), sequence (P40261 whole entry, looked up): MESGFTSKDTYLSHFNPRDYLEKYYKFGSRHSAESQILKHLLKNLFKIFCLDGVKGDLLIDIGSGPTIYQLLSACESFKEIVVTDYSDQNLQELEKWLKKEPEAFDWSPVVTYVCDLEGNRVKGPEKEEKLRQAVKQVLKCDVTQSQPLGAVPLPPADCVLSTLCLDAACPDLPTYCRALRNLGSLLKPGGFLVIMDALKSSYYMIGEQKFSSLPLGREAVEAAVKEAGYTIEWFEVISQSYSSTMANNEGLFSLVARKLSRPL
Glutathione peroxidase 1 (Homo sapiens), sequence (P07203 whole entry, looked up): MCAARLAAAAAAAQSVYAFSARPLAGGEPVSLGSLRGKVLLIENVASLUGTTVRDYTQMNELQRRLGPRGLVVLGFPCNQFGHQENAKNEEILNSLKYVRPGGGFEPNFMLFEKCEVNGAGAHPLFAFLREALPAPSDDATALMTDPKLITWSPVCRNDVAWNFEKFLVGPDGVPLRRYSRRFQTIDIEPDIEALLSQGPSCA
Phospholipid hydroperoxide glutathione peroxidase GPX4 (Homo sapiens), sequence (P36969 whole entry, looked up): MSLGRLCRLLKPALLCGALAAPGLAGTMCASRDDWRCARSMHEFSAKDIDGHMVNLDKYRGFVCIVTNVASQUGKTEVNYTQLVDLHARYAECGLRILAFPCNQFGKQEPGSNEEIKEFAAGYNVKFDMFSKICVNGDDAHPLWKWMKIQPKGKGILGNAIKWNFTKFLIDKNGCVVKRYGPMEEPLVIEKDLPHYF
Phenylethanolamine N-methyltransferase (Homo sapiens), sequence (P11086 whole entry, looked up): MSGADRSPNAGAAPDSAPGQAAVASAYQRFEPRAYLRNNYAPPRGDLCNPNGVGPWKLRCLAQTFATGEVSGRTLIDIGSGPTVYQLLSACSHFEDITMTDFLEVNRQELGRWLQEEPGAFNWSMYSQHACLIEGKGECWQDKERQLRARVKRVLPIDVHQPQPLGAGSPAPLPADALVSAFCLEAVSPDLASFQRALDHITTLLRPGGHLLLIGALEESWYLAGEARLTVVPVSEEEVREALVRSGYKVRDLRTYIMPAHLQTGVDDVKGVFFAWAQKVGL
Rap guanine nucleotide exchange factor 4 (Homo sapiens), sequence (Q8WZA2 whole entry, looked up): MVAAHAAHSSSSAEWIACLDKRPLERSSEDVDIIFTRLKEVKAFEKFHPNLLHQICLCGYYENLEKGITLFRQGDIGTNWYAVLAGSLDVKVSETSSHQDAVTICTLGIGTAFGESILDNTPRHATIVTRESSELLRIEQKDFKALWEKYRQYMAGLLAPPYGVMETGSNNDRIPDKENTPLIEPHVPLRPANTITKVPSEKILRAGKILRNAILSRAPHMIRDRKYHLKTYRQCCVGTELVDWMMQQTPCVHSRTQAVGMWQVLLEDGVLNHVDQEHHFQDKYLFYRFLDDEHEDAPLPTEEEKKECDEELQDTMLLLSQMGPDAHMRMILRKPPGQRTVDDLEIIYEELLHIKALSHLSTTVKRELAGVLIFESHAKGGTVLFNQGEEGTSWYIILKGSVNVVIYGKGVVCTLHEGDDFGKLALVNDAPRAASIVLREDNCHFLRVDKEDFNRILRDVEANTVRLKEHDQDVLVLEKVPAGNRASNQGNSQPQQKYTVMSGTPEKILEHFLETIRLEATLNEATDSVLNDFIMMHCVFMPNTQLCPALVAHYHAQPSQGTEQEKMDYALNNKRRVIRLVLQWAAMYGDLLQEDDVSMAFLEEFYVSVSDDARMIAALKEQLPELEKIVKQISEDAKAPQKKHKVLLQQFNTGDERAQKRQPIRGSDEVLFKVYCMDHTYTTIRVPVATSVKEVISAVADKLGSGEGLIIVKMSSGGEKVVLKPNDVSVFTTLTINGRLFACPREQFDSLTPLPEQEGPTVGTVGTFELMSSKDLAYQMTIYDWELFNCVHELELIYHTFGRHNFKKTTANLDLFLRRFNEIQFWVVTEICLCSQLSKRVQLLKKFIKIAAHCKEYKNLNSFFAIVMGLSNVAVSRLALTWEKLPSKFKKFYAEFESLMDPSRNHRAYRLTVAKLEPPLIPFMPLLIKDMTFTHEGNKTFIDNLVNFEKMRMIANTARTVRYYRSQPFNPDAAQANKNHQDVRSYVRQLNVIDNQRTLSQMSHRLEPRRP

Turning to `CCCN1CCO[C@H]2c3cc(O)ccc3OC[C@@H]21`, the Potency entry in [1], in assay [2] and in [3] was “inactive” in each case.

Consider `COc1ccc2[nH]c3c(c2c1)CCNC3`, for which the figures for the activity in assay [4], in [6] and in [7] were -6.01%, -13.7% and -2.07%, respectively. The activity change, negative = inhibition in [5] was determined as 5.37%. The Potency entry in [8], in assay [2] and in assay [3] was “inactive” throughout.

Regarding `CCCN1CCC[C@@H](c2cccc(O)c2)C1`, the activity in [4] was 4.08%; in [6], 0.9%; in [7], 6.74%. Further, in assay [5], the activity change, negative = inhibition stood at 1.62%. Further, the Potency entry in [8], in assay [2] and in [3] was “inactive” each time.

On to `CO[C@H]1[C@H](O)[C@H](O[C@H]2CC[C@]3(C)C4CC[C@]5(C)[C@H](C6=CC(=O)OC6)CC[C@]5(O)C4CC[C@@H]3C2)O[C@@H](C)[C@@H]1O` (some centres undefined), for which the Potency in assay [1] was 28.2 nM (active). The Potency entry in [2] and in [3] was “inactive” each time.

In the case of `O=C1C[C@@H]2OCC=C3CN4CC[C@]56c7ccccc7N1[C@H]5[C@H]2[C@H]3C[C@H]46`, the Potency result in assay [1], in assay [2] and in assay [3] was “inactive” throughout.

As for `COC(=O)N1CCN(C(=O)Cc2ccc(Cl)c(Cl)c2)[C@@H](CN2CCCC2)C1`, the Potency entry in assay [1] and in assay [3] was “inactive” throughout.

Consider `CC(C)(C)c1cc(O)ccc1O`, for which the Potency result in [9] and in assay [10] was “inactive” each time.

As for `CC(=O)OC1CC(O)C2(C)C(CC(OC(C)=O)C3(C)C2CCC2(C)C(c4ccoc4)C(=O)C4OC423)C1(C)C` (centres undefined), the Potency result in assay [1], in [2] and in assay [3] was “inactive” each time.

`c1ccc2cc(CC3=NCCN3)ccc2c1`: the activity was 5% in assay [4], 0.294% in assay [6] and 4.14% in assay [7]. The activity change, negative = inhibition in assay [5] came out at 3.5%. Moreover, the Potency result in assay [8], in [2] and in [3] was “inactive” in each case.

On to `NCC(O)c1cc(O)c(O)cc1F` (centres undefined), for which the figures for the activity in assay [4], in [6] and in [7] were 129%, -1.34% and 31.6%, respectively. Besides, the activity change, negative = inhibition in assay [5] was determined as 4.77%. Further, the Potency result in assay [8], in [2] and in assay [3] was “inactive” throughout.

For `CCn1cnc2c(Nc3cccc(Cl)c3)nc(N[C@@H]3CCCC[C@@H]3N)nc21`, the figures for the activity in assay [4], in assay [6] and in [7] were 7.4%, -17.5% and 1.09%, respectively. The activity change, negative = inhibition in [5] was 4.82%. Moreover, the Potency result in assay [8], in assay [2] and in assay [3] was “inactive” in each case.

Consider `C[C@H]1O[C@@H](O[C@H]2C[C@@H](O)[C@]3(CO)C4C(CC[C@]3(O)C2)[C@@]2(O)CC[C@H](C3=CC(=O)OC3)[C@@]2(C)C[C@H]4O)[C@@H](O)[C@@H](O)[C@H]1O` (some centres undefined), for which the Potency in assay [1] was 383 nM (active). Also, the Potency entry in assay [3] was “inactive”.

Regarding `O=C1OC2(c3cc(Br)c(O)cc3Oc3c2cc(Br)c(O)[c]3[Hg])c2ccccc21` (centres undefined), the activity, negative = inhibition in [11] is 245% [at 22 µM] (inactive). The Potency in assay [9] was 4.75 µM (active); in assay [10] it was 1.34 µM (active). Moreover, the Potency entry in assay [2] is “inactive”.

Consider `CCc1c(C(=O)C(N)=O)c2c(OCC(=O)OC)cccc2n1Cc1ccccc1`, for which the Potency result in [1], in assay [2] and in assay [3] was “inactive” in each case.

Turning to `CC(C)[C@@H](CN1CC[C@@](C)(c2cccc(O)c2)[C@@H](C)C1)NC(=O)[C@H]1Cc2ccc(O)cc2CN1`, the Potency in assay [1] is 14500 nM (active). In addition, the Potency entry in assay [2] and in [3] was “inactive” throughout.

As for `C[C@@H]1[C@@H]2Cc3ccc(O)cc3[C@@]1(C)CCN2CC1CC1`, the activity is 7.89% in assay [4], -1.08% in assay [6] and 4.55% in [7]. Besides, the activity change, negative = inhibition in assay [5] came to 6.66%.

For `CN(C(=O)Cc1ccccc1)C(CN1CCCC1)c1ccccc1` (centres undefined), the Potency result in [1] and in assay [3] was “inactive” in each case.

In the case of `CCC(C)(C#N)O[C@@H]1O[C@H](CO)[C@@H](O)[C@H](O)[C@H]1O` (some centres undefined), the Potency entry in assay [1], in [2] and in assay [3] was “inactive” throughout.

Take `CN1CC[C@@]2(C)c3cc(O)ccc3N(C)C12` (some centres undefined): the activity in [4] was -27.2%; in [6], -23.6%; in [7], -16.3%. Further, the Potency in assay [5] was 24.3 µM (active). In addition, the Potency entry in [8], in [2] and in assay [3] was “inactive” each time.

Consider `CCCN1CC[C@@H]2c3cc(O)ccc3CC[C@@H]21`, for which the activity in [4] was 1.91%; in assay [6], -3.17%; in assay [7], -0.789%. The activity change, negative = inhibition in assay [5] is 0.453%. Further, the Potency entry in [8], in [2] and in [3] was “inactive” throughout.

Regarding `CC(=O)O[C@H]1C[C@@H](OC(C)=O)C(C)(C)C2C[C@@H](O)[C@]3(C)C(CC[C@@]4(C)[C@H](C5=CC(=O)OC5O)C[C@H]5O[C@]543)[C@]21C` (some centres undefined), the Potency result in assay [1], in [2] and in assay [3] was “inactive” in each case.

`CC12CCC3C(CCC4(O)CC(O)CCC34C=O)C1(O)CCC2C1=CC(=O)OC1` (centres undefined): the Potency in assay [1] was 515 nM (active). In addition, the Potency entry in assay [2] and in assay [3] was “inactive” each time.

Consider `C[C@]12Cc3cn4c(nc3C=C1CCC1C2CC[C@@]2(C)[C@H]1CC[C@@]2(O)C#N)nc1ccccc14` (some centres undefined), for which the activity in assay [4] was -23.1%; in assay [6], -35.3%; in assay [7], -11.6%. For the same molecule, the Potency in assay [5] was 0.611 µM (active). The Potency entry in assay [8], in assay [2] and in [3] was “inactive” in each case.
